Screens from PubChem.
Statin myotox sup: suppressors of simvastatin-induced myotoxicity in C2C12 myotubes. ATP luminescence, 48 h; scaled: DMSO 0, geranylgeraniol control 100. rescue of ATP level, % at 7.49 µM. hit rate 0.78% among 330,000;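 active = mean ATP rescue above about 67%, or every replicate alone reaching that limit, limit read from the data, passing the limit was not always enough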;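 note: myotubes were challenged with 10 µM simvastatin during compound exposure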
PvdQ acylase: P. aeruginosa PvdQ acylase inhibition; inhibition, % at 10 µM; hit rate 0.063% among 340,000; purified PvdQ acylase, fluorescence plate reader; in the data active = inhibition above about 30%, passing the limit was not always enough
miR-122 sensor: blocks miR-122 activity in Huh7 sensor cells. activation (reporter increase), % at 12.5 µM. hit rate 0.3% among 340,000. Huh7 miR-122 Renilla luciferase sensor, 48 h; neutral wells = 0, positive control = 100;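 active = mean replicate activation score at least 90 and every replicate individually at or above 90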;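 note: higher luciferase means less miR-122 activity so hits act as miR-122 inhibitors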
PGC1a acetyl inh: lowers PGC1a acetylation signal in U2OS cells | AID 651687 | hit rate 0.17% among 350,000 | AlphaScreen anti-acetyl-lysine; with virally co-expressed GCN5 acetyltransferase | inhibition, % at 15.6 µM;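 active = every replicate shows inhibition of at least 40%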
DENV2 CPE: protects cells from dengue virus 2 cytopathic effect; hit rate 1.7% among 350,000; CPE inhibition, % at 9.99 µM; AID 651640; DENV2-infected cells, cytopathic effect rescue, plate reader; in the data active = CPE inhibition above about 20%, passing the limit was not always enough; tested in BHK-21 cells
Numbers stand for hits; n = inactive; x = no result given. Shown are actives, neighbours in structure and some others; about 2.2% of the full set was active somewhere.

SMILES | Statin myotox sup | PvdQ acylase | miR-122 sensor | PGC1a acetyl inh | DENV2 CPE
CCOc1ccccc1N1CC(O)=C(c2nc3ccccc3s2)C1=N | n | n | 100 | n | n
CCOC(=O)CN1C(=O)C(C)(C)Oc2ccc(C(=O)Nc3ccccc3)cc21 | n | n | 159 | n | x
O=C(c1ccccc1F)N1C[C@@H]2O[C@H](CNS(=O)(=O)c3ccccc3)CC[C@@H]21 | x | x | x | x | 61.1
CC=Cc1ccc2n(c1=O)C[C@H]1[C@H](CO)[C@@H](C(=O)NCCC)[C@@H]2N1CCC(F)(F)F (mixture of isomers) | n | x | n | x | n
Cc1cccc(NS(=O)(=O)c2ccc(-c3ccc(=O)[nH]n3)o2)c1 | n | n | n | n | n
C[C@@H]1CN([C@@H](C)CO)C(=O)c2cc(NC(=O)c3ccccc3)ccc2O[C@@H](C)CCCCO[C@@H]1CN(C)Cc1ccccc1 | x | x | n | n | 34.7
C[C@H]1CN([C@@H](C)CO)C(=O)c2cc(-c3cccnc3)cnc2O[C@@H]1CN(C)C(=O)Nc1ccc(C(F)(F)F)cc1 | n | x | n | n | n
CC1C/C(=C/c2ccccn2)C(=O)/C(=C/c2ccccn2)C1 (stereo not given) | x | n | x | x | x
Fc1ccc(CCN2CCN=C2Nc2ccccc2)cc1 | n | n | n | n | 124.4
COc1cc(C2Nc3cccc4cccc(c34)N2)ccc1OC(C)=O | n | n | n | 56 | x
OC[C@@H]1[C@@H](c2ccc(-c3cccc(F)c3)cc2)[C@@H]2CN(Cc3cncnc3)CCCCN12 | n | x | n | n | 47
O=C(Cc1cccnc1)N1CC2(C1)[C@@H](c1ccccc1)[C@@H](CO)N2C(=O)C1CCOCC1 | x | x | x | n | 22.3
Cc1ccc(-c2ccc([C@H]3[C@@H](CO)N4CCCCN(C)C[C@H]34)cc2)cc1 | x | x | n | n | 27
c1ccc(-c2noc(CC3CCCCC3)n2)nc1 | x | n | x | x | n
COc1ccc(S(=O)(=O)Nc2cccc3c2O[C@H](CN(C)C(=O)Nc2c(C)noc2C)[C@H](C)CN([C@@H](C)CO)C3=O)cc1 | n | x | n | n | n
COc1ccc(NC(=O)N(C)C[C@H]2Oc3c(NC(=O)c4cc(C)nn4C)cccc3C(=O)N([C@H](C)CO)C[C@H]2C)cc1 | n | x | n | n | n
CC(C)Oc1ccc(S(=O)(=O)N2CCOCC2)cc1NC(=O)Cc1ccsc1 | n | n | n | n | 42
COc1ccc(S(=O)(=O)NCc2csc(C)n2)cc1 | 142 | n | n | n | x
Cc1ccc(S(=O)(=O)N(C)C[C@H]2Oc3c(cccc3N(C)C)C(=O)N([C@@H](C)CO)C[C@H]2C)cc1 | n | x | n | n | n
C[C@@H]1CN([C@@H](C)CO)C(=O)Cc2cc(NC(=O)Cc3cn(C)c4ccccc34)ccc2O[C@H]1CN(C)C(=O)Nc1cccc2ccccc12 | n | x | n | n | n
C[C@@H]1CN([C@@H](C)CO)C(=O)c2cccc(NS(=O)(=O)c3cccs3)c2O[C@H]1CN(C)C(=O)Nc1ccc2c(c1)OCO2 | n | x | n | n | n
O=C(Nc1ccc(S(=O)(=O)N2CCOCC2)cc1)c1ccc([N+](=O)[O-])o1 | 88 | n | n | n | n
CN1C(=O)c2cc(NC(=O)Nc3ccc(Cl)cc3)ccc2OC[C@@H]2O[C@@H](CC(=O)O)CC[C@@H]21 | n | x | n | n | n
C[C@@H]1CN([C@H](C)CO)C(=O)CCCn2nncc2CO[C@@H]1CN(C)Cc1ccc(C(F)(F)F)cc1 | n | x | n | n | n
CC(C)CC(=O)NC(=S)Nc1ccc(S(=O)(=O)NC(C)(C)C)cc1 | x | n | x | x | n
COCc1c(Br)c(C)[nH]c(=O)c1C#N | n | n | n | n | x
COc1cccc(NC(=O)N[C@H]2C=C[C@H](CC(=O)N3CCN(C)CC3)O[C@@H]2CO)c1 | n | x | x | n | n
C[C@@H]1CN([C@H](C)CO)C(=O)Cc2cc(NC(=O)CCCCCC(=O)Nc3ccccc3N)ccc2O[C@@H]1CN(C)Cc1ccc2c(c1)OCO2 | n | x | n | n | n
C/C=C/c1ccc2c(c1)O[C@@H](CN(C)C(=O)NC1CCCCC1)[C@H](C)CN([C@@H](C)CO)S2(=O)=O | n | x | n | n | n
